# Source: PubChem BioAssay AID1445 (SRMLSC, 2008)
# The campaign covered roughly 220,000 compounds. About 910 (0.41%) were called active. For the sample, actives were picked, then their nearest neighbours and some compounds at random. Entries with a potency or affinity are not part of this list. Values without a mark were called inactive.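 The calls were made as follows: active = primary inhibition above the hit cutoff, then over 50% inhibition at one or more dose response concentrations (cut at about 23% in these data, passing the limit was not always enough); inconclusive = conflicting primary data, or primary hits not chosen for dose response; inactive = low primary inhibition, or under 50% at every dose.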
# Biological target: Aminopeptidase N (Plasmodium falciparum (isolate 3D7)) (UniProt O96935)
# Sequence (O96935 whole entry, looked up): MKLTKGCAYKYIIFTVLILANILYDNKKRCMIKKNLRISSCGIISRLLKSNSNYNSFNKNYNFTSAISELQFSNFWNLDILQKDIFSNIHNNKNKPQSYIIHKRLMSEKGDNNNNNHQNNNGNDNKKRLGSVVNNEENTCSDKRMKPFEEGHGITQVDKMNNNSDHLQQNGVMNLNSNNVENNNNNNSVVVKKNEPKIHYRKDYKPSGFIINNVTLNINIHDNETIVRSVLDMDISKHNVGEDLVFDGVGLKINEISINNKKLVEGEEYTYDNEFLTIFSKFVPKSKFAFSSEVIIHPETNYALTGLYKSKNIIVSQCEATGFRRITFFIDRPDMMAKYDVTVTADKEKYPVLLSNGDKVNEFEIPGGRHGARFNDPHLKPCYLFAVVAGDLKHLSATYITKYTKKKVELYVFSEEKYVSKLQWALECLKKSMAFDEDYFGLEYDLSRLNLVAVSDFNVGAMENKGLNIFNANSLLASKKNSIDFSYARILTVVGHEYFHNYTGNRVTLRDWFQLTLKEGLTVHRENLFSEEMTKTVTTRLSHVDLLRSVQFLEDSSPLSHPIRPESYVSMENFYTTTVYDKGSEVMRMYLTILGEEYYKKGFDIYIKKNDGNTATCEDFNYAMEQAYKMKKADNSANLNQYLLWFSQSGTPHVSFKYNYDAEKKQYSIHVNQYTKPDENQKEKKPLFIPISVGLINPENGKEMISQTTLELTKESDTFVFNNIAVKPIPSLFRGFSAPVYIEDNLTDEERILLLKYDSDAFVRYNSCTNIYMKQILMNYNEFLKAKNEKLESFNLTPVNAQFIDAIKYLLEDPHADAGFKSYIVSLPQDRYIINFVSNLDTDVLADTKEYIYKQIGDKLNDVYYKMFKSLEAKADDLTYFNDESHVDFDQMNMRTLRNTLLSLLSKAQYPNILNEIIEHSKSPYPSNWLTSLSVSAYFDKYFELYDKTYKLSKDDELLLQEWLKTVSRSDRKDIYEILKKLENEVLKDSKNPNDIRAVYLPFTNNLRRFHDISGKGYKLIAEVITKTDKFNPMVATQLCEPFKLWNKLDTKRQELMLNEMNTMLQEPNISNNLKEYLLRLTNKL
# Test: malaria alanyl aminopeptidase activity blockers – biochemical, fluorogenic H-Leu-NHMec substrate, 1536-well (AID 1445);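 also: plate controls were DMSO full reaction for no effect and no enzyme background for full effect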
# Details: recombinant M1AAP, H-Leu-NHMec fluorogenic kinetic assay; at 30 µM, stronger effect = higher value unless noted
row,Structure (SMILES),inhibition
1,COCCNC(=S)Nc1ccc(N2CCCCC2)cc1,2.09%
2,O=C(NC1CCCCC1)N1CCN(C(=O)c2ccco2)CC1,-0.86%
3,Cc1nc2sc3c(c2c(=O)o1)CCC3,7.65%
4,O=C(O)c1cccc(CN2C(=O)S/C(=C/c3cccc([N+](=O)[O-])c3)C2=O)c1,3.75%
5,COC(=O)c1noc(C)c1-c1ccnn1C(=O)c1ccc(C)cc1,5.18%
6,Cc1cc(NC(=O)c2ccc(N3CCCC3)c([N+](=O)[O-])c2)no1,-2.39%
7,CCCc1ccc(-c2cc(NC(=O)CSc3n[nH]c(N)n3)n(-c3ccccc3)n2)cc1,-9.14%
8,CC1CCCCN1C(=O)c1cc(-c2ccc(Cl)c(Cl)c2)on1 (stereo unspecified),-16.2%
9,Cc1ccc(N2C(=O)[C@@H]3C(C(=O)CN4C(=O)c5ccccc5C4=O)=NN[C@@H]3C2=O)c(C)c1,4.06%
10,Cc1ccc(CSC2=Nc3ccccc3C3=NC(CC(=O)NCc4ccco4)C(=O)N23)cc1 (stereo unspecified),25.5% (active)
11,CCN(CC)CCCNC(=O)C(C)n1c2ccccc2c2nc(=O)cc(C)n21 (stereo unspecified),3.31%
12,Cc1ccc(C(=O)ON=C2CCN(c3ccc([N+](=O)[O-])cc3)CC2)cc1,14.4%
13,COc1ccc(C(=O)NNC(=O)CSc2nnc(C)n2C)cc1,1%
14,Nc1ccc2nc(-c3ccc(Cl)cc3)[nH]c2c1,14%
15,CCc1cc2c(CN3CCN(CC)CC3)cc(=O)oc2cc1O,-1.87%
16,Cc1ccc(NC(=O)CCc2c(C)nc3ncnn3c2C)cc1,0.77%
17,CCCCCc1nc2sc3c(c2c(=O)n1NC(=O)c1ccc([N+](=O)[O-])cc1)CC(C)(C)OC3,4.81%
18,Cc1ccc(NC(=O)COC(=O)CNC(=O)c2ccc(C)s2)cc1,5.25%
19,CC1(C)CC(=O)C2=C(C1)Nc1cc(C(=O)c3ccccc3)ccc1NC2c1ccccn1 (stereo unspecified),18.1%
20,NS(=O)(=O)c1ccc(CCNC(=O)COC(=O)CCc2ccccc2)cc1,-2%
21,O=[N+]([O-])c1ccccc1/C=N/N1CCN(c2ccc(Cl)cc2)CC1,1.05%
22,O=C(Cc1c(C(=O)O)[nH]c2ccc(Cl)cc12)Nc1ccc2c(c1)OCCO2,4.87%

row,Structure (SMILES),inhibition
1,O=C(C=C1CCN(c2ncc(C(F)(F)F)cc2Cl)CC1)NNC(=O)Nc1ccc(Cl)cc1,1.48%
2,COc1cccc(C(=O)/C(C#N)=N/Nc2cccc(-c3ccnc(C)n3)c2)c1,8.84%
3,C=CCNC(NC(=O)c1ccccc1)(C(=O)OCC)C(F)(F)F (stereo unspecified),-7.27%
4,CCCC1=[N+](CC)CCn2c(C)ccc21,47.2% (active)
5,Cc1ccc2nc(N=C(N)N)nc(C)c2c1,10.4%
6,O=C(Cn1nnc2ccccc2c1=O)NCC1CCC(C(=O)O)CC1 (stereo unspecified),0.69%
7,COc1ccc(-n2c(=O)c3c4c(sc3n(CC(N)=O)c2=O)CCCCC4)cc1,4.45%
8,O=C(CSc1nc2ccccc2n1CC(=O)N1CCOCC1)N1CCCC1,1.43%
9,C=CCn1c(C(CC)CC(C)(C)O)n[nH]c1=S (stereo unspecified),-5.97%
10,CCOc1ccc(C(=O)N/N=C/c2ccc(-c3ccc(S(=O)(=O)Nc4ncccn4)cc3)o2)cc1,55.9% (active)
11,CSCCC1C(C#N)=C(N)Oc2n[nH]c(-c3cccs3)c21 (stereo unspecified),23.8% (active)
12,COC(=O)CSC1=C(C#N)C(c2ccc(F)cc2)CC(=O)N1 (stereo unspecified),-0.52%
13,NS(=O)(=O)c1cccc(NC(=O)CCSc2ccc(Cl)cc2)c1,6.9%
14,COc1ccc(C2/C(=C(/O)c3ccccc3)C(=O)C(=O)N2CCO)cc1 (stereo unspecified),2.56%
15,O=C(Nc1ccccc1)Oc1ccccc1N1CCOCC1,2.65%
16,COc1cc(NC(=O)c2cccs2)c(OC)cc1NC(=O)CCC(=O)Nc1cccc2ncccc12,16.7%
17,Cc1ccc(CCNS(=O)(=O)c2cnc[nH]2)cc1,1.38%
18,CC(C)NS(=O)(=O)c1ccc(CCC(=O)Nc2ccc3c(c2)OCO3)cc1,9.11%
19,Fc1ccc2c(c1)C1C=CCC1C(c1cc3c(cc1Br)OCO3)N2 (stereo unspecified),5.12%
20,O=c1oc2c(CN3CCOCC3)c(O)ccc2c2ccccc12,3.91%
21,COc1ccc(OC)c(/C=C2\SC(=S)N(N3CCOCC3)C2=O)c1,6.71%
22,O=C(COC(=O)Cc1ccc(F)cc1)NCc1ccco1,4.03%

row,Structure (SMILES),inhibition
1,CCc1nnc(NS(=O)(=O)c2ccc(NC(=S)NC(=O)c3ccc(F)cc3)cc2)s1,22.7%
2,COc1cc(/C=C2\SC(=S)N(C(C(=O)O)c3ccccc3)C2=O)cc(OC)c1OC (stereo unspecified),18.4%
3,CCCc1nc(C)c(-c2ccc(OC)c(OC)c2)c(=O)[nH]1,2.27%
4,Cc1ccc(N2C(=O)CCC2(C(N)=O)c2ccccc2)cc1 (stereo unspecified),-0.36%
5,CCOc1ccc(N2C(=O)C(=O)/C(=C(/O)c3ccccc3)C2c2ccccc2[N+](=O)[O-])cc1 (stereo unspecified),5.86%
6,COc1ccc(OC)c(CC(NC(C)=O)C(=O)NC2CCN(c3nc(OC)nc(OC)n3)CC2)c1 (stereo unspecified),4.38%
7,C=CCn1c(=O)/c(=C/c2ccc(Cl)cc2)s/c1=C(/C#N)c1nnc2n1CCCCC2,21.5%
8,CCn1ccnc1CN(C)Cc1nc(-c2cccc(Cl)c2)no1,-7.75%
9,COc1ccc(-c2ccc(N(C)C)cc2)cc1[C@H]1[C@H]2C=CC[C@@H](C)[C@@H]2C(=O)N1Cc1ccccc1,0.52%
10,O=C(NC1CCCC1)C(c1ccccc1)N(C(=O)c1ccco1)C1CCCC1 (stereo unspecified),17.7%
11,C=C1C(C(=O)Nc2cccc(OC)c2)C1C(=O)Nc1cccc(OC)c1 (stereo unspecified),4.96%
12,CCCN(CCC)C(=O)CSc1nc2ccsc2c(=O)n1NC(=O)c1ccccc1,2.56%
13,N/C(=N\OC(=O)Cc1ccccc1[N+](=O)[O-])c1ccccn1,-2.27%
14,COc1ccc(OCCSc2nnc(CC(=O)Nc3cccc(Cl)c3Cl)n2C)cc1,23.6% (active)
15,Cn1c(CNC(=O)c2ccccc2)nnc1SCC(=O)Nc1nccs1,0.84%
16,O=C(Oc1c(Cl)cc(Cl)c2ccccc12)N1CCCC1,13.6%
17,O=c1cc(C23CC4CC(CC(C4)C2)C3)[nH][nH]1,-6.62%
18,O=C1OCC2=C1C(c1ccccc1)CC(=O)N2c1ccccc1 (stereo unspecified),5.38%
19,NC(=O)CN1C(=O)C2CCCCN2C(=O)c2ccccc21 (stereo unspecified),-4.54%
20,COc1ccccc1NS(=O)(=O)c1cccc(NC(=O)Nc2ccccc2)c1,2.5%
21,COC(=O)C1=C(C)NC(C)=C(C(=O)OC)C1c1ccc(-c2cccc([N+](=O)[O-])c2)o1,7.62%
22,O=C(COC(=O)c1cc(NS(=O)(=O)c2cccs2)ccc1O)Nc1ccc(F)c(F)c1F,6.76%
